In PubChem BioAssay (EPA / NIEHS):
Results filed as inconclusive are left out. Calls of active or inactive are those of the source. How the source made its calls, unless noted: active means hit-call score of the fitted dose curve at least 0.9, where 1 is the maximum; inactive means score below 0.9.

Legend:
[1] = CCTE_Mundy_HCI_Cortical_NOG_NeuriteLength: CCTE's Neurite Outgrowth Assay in rat cortical cells for Neurite Length, Mundy Lab (AID 2284213)
Procedure, shortened: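 First, rat primary cortical cells were plated and, 2 h later, given test chemical as a 1/10 dilution. Finally, βIII-tubulin immunostaining enabled automated imaging of neurite length.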

[2] = CCTE_Mundy_HCI_Cortical_Synap_Neur_Matur_NeuriteLength: CCTE's Synaptogenesis and Neurite Maturation Assay in rat cortical cells for Neurite Length, Mundy Lab (AID 2284214)
Procedure, shortened: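 Cultures of rat primary cortical cells received chemical at DIV 7 and were fixed at DIV 12, after glial arrest with AraC at DIV 5. Neurite length was measured by automated imaging of MAP2 immunofluorescence.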

[3] = CCTE_Mundy_HCI_Cortical_Synap_Neur_Matur_SynapseCount: CCTE's Synaptogenesis and Neurite Maturation Assay in rat cortical cells for Synapse Count, Mundy Lab (AID 2284218)
Procedure, shortened: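 Cells were plated, allowed 2 hr to attach, treated with AraC at DIV 5, then exposed to chemicals from DIV 7 until DIV 12. After fixation and MAP2/synaptophysin immunolabelling, synapses per neuron were quantified by automated imaging against DMSO.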

[4] = CCTE_Mundy_HCI_Cortical_Synap_Neur_Matur_NeuriteCount: CCTE's Synaptogenesis and Neurite Maturation Assay in rat cortical cells for Neurite Count, Mundy Lab (AID 2284222);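 further: exposure from day 7 to day 12 in vitro with readout at day 12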
Procedure, shortened: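 In this multiplexed morphology readout, rat primary cortical neurons are fixed at DIV 12 following dosing at DIV 7 and stained for MAP2, synaptophysin and nuclei. High-content image analysis yields neurite count.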

[5] = CCTE_Mundy_HCI_Cortical_Synap_Neur_Matur_CellBodySpotCount: CCTE's Synaptogenesis and Neurite Maturation Assay in rat cortical cells for Cell Body Spot Count, Mundy Lab (AID 2284223)
Procedure, shortened: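 Primary rat cortical cultures, AraC added at DIV 5; dosed DIV 7 through DIV 12 […]. Fixed, stained for MAP2 and synaptophysin with Hoechst; cell body-associated synaptophysin puncta per neuron counted by high-content imaging, loss vs DMSO.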

[6] = CCTE_Mundy_HCI_hNP1_Pro_ResponderAvgInten: CCTE's Proliferation Assay in human neuroprogenitor cells, Mundy Lab (AID 2284224; active means hit-call score of the fitted dose curve at least 0.9, where 1 is the maximum;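 further: human neural progenitor cells hNP1 derived from WA09 embryonic stem cells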)
Procedure, shortened: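 Human neuroprogenitors (hNP1, WA09 lineage) receive test chemical after 40 to 44 hours of attachment. A four-hour BrdU pulse begins twenty hours later, followed by fixation and high content imaging; signal is referenced to DMSO controls.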

[7] = UKN2_HCS_IMR90_cell_viability: Viability Assessment in the University of Konstanz (UKN) Leist Lab Neural Crest Cell Migration Assay in human induced IMR90 Pluripotent Stem Cells (UKN2) (AID 2284233);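 further: viability of neural crest cells differentiated from IMR90 iPSC measured by calcein-AM fluorescence imaging; cells exposed to compound for 24 h after a 24 h migration phase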
Procedure, shortened: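 cMINC format, iPSC-derived neural crest (IMR90); 24 h migration (EGF/FGF, N2-S), then 24 h toxicant. Calcein-AM/H-33342 stain 30 min; fluorescence intensity by HCS; DMSO-normalised, bidirectional fitting.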

[8] = CCTE_Mundy_HCI_Cortical_NOG_NeuronCount: CCTE's Neurite Outgrowth Assay in rat cortical cells for Neuron Count, Mundy Lab (AID 2284236; active means hit-call score of the fitted dose curve at least 0.9, where 1 is the maximum;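 further: neurons counted by imaging betaIII-tubulin and Hoechst stained cortical cells; cells exposed to compound for about 48 hours before fixation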)
Procedure, shortened: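 Read-out: neuron number by high-content imaging of betaIII-tubulin (Alexa Fluor-488) and Hoechst-labelled rat primary cortical cells.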

[9] = CCTE_Mundy_HCI_Cortical_NOG_BPCount: CCTE's Neurite Outgrowth Assay in rat cortical cells for Branch Point Count, Mundy Lab (AID 2284237)
Procedure, shortened: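 Measured 50.33 h after dosing, this morphology endpoint uses rat primary cortical cultures labelled for betaIII-tubulin. Branch points are quantified by high-content imaging, with DMSO as negative control and baseline.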

[10] = CCTE_Mundy_HCI_hNP1_Casp3_7: CCTE's Caspase-Glo 3/7 Assay in human neuroprogenitor cells for Apoptosis, Mundy Lab (AID 2284240)
Procedure, shortened: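 Neuroepithelial-lineage stem cells from WA09 embryonic cells were treated with chemicals after 40–44 h of culture. Twenty-four hours later, caspase-3/7 activation was detected luminescently after a 30 min room-temperature reagent step, with DMSO as baseline.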

[11] = CCTE_Mundy_HCI_hNP1_CellTiter: CCTE's Cell Titer-Glo 2 Assay in human neuroprogenitor cells for Viability, Mundy Lab (AID 2284241; active means hit-call score of the fitted dose curve at least 0.9, where 1 is the maximum;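 further: a hit is a drop in ATP luminescence versus DMSO meaning reduced viability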)
Procedure, shortened: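 Measures ATP content in human neural progenitors derived from WA09 embryonic cells. Read-out at 26.5 hours after dosing, with DMSO serving as the negative control and baseline.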

[12] = CCTE_Mundy_HCI_Cortical_Synap_Neur_Matur_NeuronCount: CCTE's Synaptogenesis and Neurite Maturation Assay in rat cortical cells for Neuron Count, Mundy Lab (AID 2284242; active means hit-call score of the fitted dose curve at least 0.9, where 1 is the maximum)
Procedure, shortened: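 Cortical cells from rat are plated, treated with AraC at DIV 5, and exposed to test chemicals with a media change at DIV 7. At DIV 12 they are fixed and immunostained (MAP2, synaptophysin), and imaged neuron counts are compared against DMSO controls.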

[13] = IUF_NPC2a_radial_glia_migration_120hr: Leibniz Research Institute for Environmental Medicine (IUF) 120-hour Neural Progenitor Cell Migration Assay for Radial Glia Migration (NPC2a) (AID 2284298)
Procedure, shortened: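 Human fetal-cortex neural progenitor spheres (0.3 mm) plated on poly-D-lysine/laminin in N2 differentiation medium, exposed 120 h at 37C with half-medium renewal at day 3. Radial glia migration distance (um) measured from Hoechst-stained nuclei images; DMSO baseline.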

[14] = IUF_NPC2a_radial_glia_migration_72hr: Leibniz Research Institute for Environmental Medicine (IUF) 72-hour Neural Progenitor Cell Migration Assay for Radial Glia Migration (NPC2a) (AID 2284299)
Procedure, shortened: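 Single 0.3 mm neurospheres were plated per well in N2 differentiation medium and exposed from the start of differentiation. After 72 hours, brightfield images were taken and radial glia migration from the sphere core edge was measured manually in four directions, averaged per well.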

[15] = IUF_NPC2b_neuronal_migration_120hr: Leibniz Research Institute for Environmental Medicine (IUF) 120-hour Neural Progenitor Cell Migration Assay for Neuron Migration (NPC2b) (AID 2284300)
Procedure, shortened: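 0.3 mm hNPC spheres on poly-D-lysine/laminin in N2 differentiation medium exposed 120 h, half-medium refresh day 3; 7 concentrations, DMSO max 0.1%. Neuron (TUBB3) distance from sphere core by ICC imaging, normalised to radial glia migration.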

[16] = IUF_NPC3_neuronal_differentiation_120hr: Leibniz Research Institute for Environmental Medicine (IUF) 120-hour Neuronal Differentiation Assay (NPC3) (AID 2284301)
Procedure, shortened: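 Neuronal differentiation of primary human neural progenitors measured by high-content imaging: percent TUBB3+ of Hoechst+ nuclei within migrated area at 120 h, seven-point serial dilution plus solvent control, gain or loss relative to DMSO.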

[17] = IUF_NPC4_neurite_length_120hr: Leibniz Research Institute for Environmental Medicine (IUF) 120-hour Neuronal Morphology Assay for Neurite Length (NPC4) (AID 2284302)
Procedure, shortened: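 Neurons from differentiating human fetal neural progenitor spheres are scored for average neurite length after five days of compound exposure. Fitting uses DMSO as negative control.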

[18] = IUF_NPC5_oligodendrocyte_differentiation_120hr: Leibniz Research Institute for Environmental Medicine (IUF) 120-hour Oligodendrocyte Differentiation Assay (NPC5) (AID 2284304; active means hit-call score of the fitted dose curve at least 0.9, where 1 is the maximum;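 further: primary human fetal neural progenitor spheres plated to migrate and differentiate; share of O4-positive cells among Hoechst nuclei found by CNN image analysis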)
Procedure, shortened: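 Human fetal neural progenitor spheres (0.3 mm) plated on poly-D-lysine/laminin in N2 differentiation medium and exposed for 120 h at 7 concentrations, with half-medium renewal at day 3. O4-positive cells identified by CNN, expressed as percent of Hoechst nuclei.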

[19] = IUF_NPC4_neurite_area_120hr: Leibniz Research Institute for Environmental Medicine (IUF) 120-hour Neuronal Morphology Assay for Neurite Area (NPC4) (AID 2284305; active means hit-call score of the fitted dose curve at least 0.9, where 1 is the maximum)
Procedure, shortened: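 Endpoint at 120 h: automated imaging of TUBB3/Hoechst-stained differentiating human neural progenitor spheres, neurite area per neuron from skeletonization. DMSO solvent control, not above 0.1%, set the baseline; medium was half-replaced on day 3.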

[20] = IUF_NPC2-5_cytotoxicity_72hr: Cytotoxicity Assessment at 72 hours in the Leibniz Research Institute for Environmental Medicine (IUF) Neural Progenitor Cell Migration and Differentiation Assay for Cytotoxicity (NPC2-5) (AID 2284306; active means hit-call score of the fitted dose curve at least 0.9, where 1 is the maximum;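 further: LDH release into supernatant measured by resorufin fluorescence marking membrane damage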)
Procedure, shortened: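 Primary human neural progenitor spheres migrate and differentiate on laminin. Compound is present from the start of differentiation, with DMSO kept at or below 0.1%. At 72 h, supernatant LDH is quantified fluorometrically, with values fitted in the positive direction.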

[21] = IUF_NPC2-5_cytotoxicity_120hr: Cytotoxicity Assessment at 120 hours in the Leibniz Research Institute for Environmental Medicine (IUF) Neural Progenitor Cell Migration and Differentiation Assay (NPC2-5) (AID 2284307; active means hit-call score of the fitted dose curve at least 0.9, where 1 is the maximum)
Procedure, shortened: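 Human fetal (GW 16-19) neural progenitor spheres (0.3 mm) plated on poly-D-lysine/laminin in N2 differentiation medium, exposed 120 h with half-medium renewal at day 3; 7 concentrations plus solvent control, DMSO ≤0.1%. LDH release in supernatant read by resorufin fluorescence.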

[22] = IUF_NPC2-5_cell_number_120hr: Cell Number Assessment at 120 hours in the Leibniz Research Institute for Environmental Medicine (IUF) Neural Progenitor Cell Migration and Differentiation Assay (NPC2-5) (AID 2284308);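 further: count of Hoechst-stained nuclei in migration zone around plated human neural progenitor spheres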
Procedure, shortened: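 Human fetal neural progenitor spheres (0.3 mm) plated on poly-D-lysine/laminin in N2 differentiation medium, exposed five days across 7 concentrations with half-medium refresh at day 3. Hoechst-positive nuclei counted in migration area at 120 h, relative to DMSO.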

[23] = IUF_NPC2-5_viability_120hr: Viability Assessment at 120 hours in the Leibniz Research Institute for Environmental Medicine (IUF) Neural Progenitor Cell Migration and Differentiation Assay (NPC2-5) (AID 2284312)
Procedure, shortened: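 Human fetal (GW 16-19) neural progenitor spheres of 0.3 mm were plated on poly-D-lysine/laminin in N2 differentiation medium and exposed from day 0 for 120 h, with half-medium refresh at day 3. Viability was read as alamar blue resazurin-to-resorufin fluorescence against DMSO.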

[24] = CCTE_Mundy_HCI_iCellGluta_NOG_NeuriteLength: CCTE's Neurite Outgrowth Assay in iCellGluta cells for Neurite Length, Mundy Lab (AID 2284318; active means hit-call score of the fitted dose curve at least 0.9, where 1 is the maximum)
Procedure, shortened: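 Automated high-content imaging of betaIII-tubulin (Alexa Fluor-488) and Hoechst-stained cells gave neurite length, normalized to the DMSO baseline.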

[25] = IUF_NPC1_cytotoxicity_72hr: Cytotoxicity Assessment at 72 hours in the Leibniz Research Institute for Environmental Medicine (IUF) Neural Progenitor Cell Proliferation Assay (NPC1) (AID 2284332; active means hit-call score of the fitted dose curve at least 0.9, where 1 is the maximum;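 further: rising LDH signal means more cytotoxicity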)
Procedure, shortened: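 Membrane-integrity loss is scored from LDH released into the medium, detected as resorufin fluorescence, with activity fitted upward relative to baseline. Test material stays on human fetal-derived progenitor spheres for 72 h.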

Measured: AC50

C[C@@H]1CCO[C@H]2Cn3cc(C(=O)NCc4ccc(F)cc4F)c(=O)c(O)c3C(=O)N12
active: [3] 3.05 µM | [6] 15.6 µM | [10] 10.1 µM | [11] 14.9 µM
inactive: [1] | [2] | [4] | [5] | [7] | [8] | [9] | [12] | [13] | [14] | [15] | [16] | [17] | [18] | [19] | [20] | [21] | [22] | [23] | [24] | [25]
